Test results as given in the supplement of paper PMC10681739.

Tests used:
ETS1 [1] = target: T1, ETS1 (UniProt P14921); assay: ETS1 binding intensity (PBM fluorescence), ETS1 alone (arbitrary fluorescence units); higher = stronger binding; conditions: ETS1 concentration 1 nM; RUNX1 concentration 0 nM
T1 sequence: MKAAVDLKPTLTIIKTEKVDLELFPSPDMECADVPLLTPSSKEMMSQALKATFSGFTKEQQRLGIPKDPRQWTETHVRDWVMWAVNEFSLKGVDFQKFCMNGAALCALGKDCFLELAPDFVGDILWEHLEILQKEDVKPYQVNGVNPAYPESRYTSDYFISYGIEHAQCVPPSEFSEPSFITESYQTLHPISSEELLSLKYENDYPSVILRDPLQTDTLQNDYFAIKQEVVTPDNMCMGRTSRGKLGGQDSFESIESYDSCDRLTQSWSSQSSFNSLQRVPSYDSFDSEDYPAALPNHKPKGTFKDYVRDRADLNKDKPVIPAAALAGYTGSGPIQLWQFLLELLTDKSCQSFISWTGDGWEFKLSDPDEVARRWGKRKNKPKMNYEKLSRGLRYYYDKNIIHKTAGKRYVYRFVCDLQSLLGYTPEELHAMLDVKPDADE

RUNX1 [2] = target: RUNX1 (UniProt Q01196); assay: RUNX1 binding intensity (PBM fluorescence), RUNX1 alone (arbitrary fluorescence units); higher = stronger binding; conditions: RUNX1 concentration 2 nM; ETS1 concentration 0 nM
RUNX1, sequence (Q01196 whole entry): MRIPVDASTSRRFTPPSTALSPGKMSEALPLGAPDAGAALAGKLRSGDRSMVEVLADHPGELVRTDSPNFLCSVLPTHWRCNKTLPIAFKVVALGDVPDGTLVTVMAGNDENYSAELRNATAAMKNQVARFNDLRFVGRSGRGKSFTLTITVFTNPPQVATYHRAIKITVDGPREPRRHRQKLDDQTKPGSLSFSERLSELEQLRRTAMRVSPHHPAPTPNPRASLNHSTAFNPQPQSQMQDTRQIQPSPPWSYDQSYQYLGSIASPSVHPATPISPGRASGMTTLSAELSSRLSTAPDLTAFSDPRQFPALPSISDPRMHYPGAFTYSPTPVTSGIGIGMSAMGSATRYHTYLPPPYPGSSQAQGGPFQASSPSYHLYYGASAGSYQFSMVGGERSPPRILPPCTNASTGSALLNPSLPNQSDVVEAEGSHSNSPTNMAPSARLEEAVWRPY
Procedure: (§1)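 Cooperative gcPBM on 36-bp genomic probes with neighbouring ETS1 and RUNX1 sites. Recombinant human RUNX1 (2 nM) was incubated alone or with ETS1 (25 nM) and detected with anti-RUNX1 antibody plus Alexa488 secondary. Values are medians over 4 replicate spots; the RUNX1+ETS1 data were normalised to the RUNX1-only data. The probes sit in constant array flanks that are not printed.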

ETS1 [3] = target: T1, ETS1; assay: ETS1 binding intensity (PBM fluorescence) in presence of RUNX1, normalised to ETS1-only experiment (arbitrary fluorescence units); higher = stronger binding; conditions: ETS1 concentration 1 nM; RUNX1 concentration 25 nM
RUNX1 [4] = target: RUNX1 (UniProt Q01196); assay: RUNX1 binding intensity (PBM fluorescence) in presence of ETS1, normalised to RUNX1-only experiment (arbitrary fluorescence units); higher = stronger binding; conditions: RUNX1 concentration 2 nM; ETS1 concentration 25 nM
Procedure: as §1
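For RUNX1 binding intensity (PBM fluorescence) in presence of ETS1, normalised to RUNX1-only experiment in this document: Full-length recombinant human ETS1 or RUNX1 bound to double-stranded 36-bp genomic probes on microarrays, detected by protein-specific primary antibody and Alexa488 secondary, spot fluorescence as median of four replicate spots.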
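For RUNX1 binding intensity (PBM fluorescence), RUNX1 alone in this document: Full-length recombinant human RUNX1 bound to double-stranded 36-bp genomic probes on a high-density microarray, scored as Alexa488 fluorescence per spot via anti-RUNX1 antibody, median of four replicate spots.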

AGCTGAGAGCCTGCCGGAAGCCACAGCTTCTTCTCG
ETS1 binding intensity (ETS1 [1]): 4180
RUNX1 binding intensity (RUNX1 [2]): 801
ETS1 binding intensity (ETS1 [3]): 5670
RUNX1 binding intensity (RUNX1 [4]): 1200

CCCTGCCATTTCCTGCCCAATACCGCGTATGCAACT
ETS1 binding intensity (ETS1 [1]): 1630
RUNX1 binding intensity (RUNX1 [2]): 1780
ETS1 binding intensity (ETS1 [3]): 1700
RUNX1 binding intensity (RUNX1 [4]): 4240

GTATGGGAAGTGATCTGGCTGCAAACCGCAAGAGAG
ETS1 binding intensity (ETS1 [1]): 549
RUNX1 binding intensity (RUNX1 [2]): 4520
ETS1 binding intensity (ETS1 [3]): 2730
RUNX1 binding intensity (RUNX1 [4]): 7290

CTTATCTTCTTCCTGTGAGCTGTGTGTGGGTGGCTC
ETS1 binding intensity (ETS1 [1]): 489
RUNX1 binding intensity (RUNX1 [2]): 942
ETS1 binding intensity (ETS1 [3]): 397
RUNX1 binding intensity (RUNX1 [4]): 1580

CAGCGGCCGTCGCGGGAAGTGCGGTCGCCGCGGCCA
ETS1 binding intensity (ETS1 [1]): 500
RUNX1 binding intensity (RUNX1 [2]): 871
ETS1 binding intensity (ETS1 [3]): 1120
RUNX1 binding intensity (RUNX1 [4]): 966

CACCCAGTTTGAACTTCCTGGCGGTTTTGTTTACAC
ETS1 binding intensity (ETS1 [1]): 673
RUNX1 binding intensity (RUNX1 [2]): 972
ETS1 binding intensity (ETS1 [3]): 853
RUNX1 binding intensity (RUNX1 [4]): 1730

AACAGTACTTCCGGGGCAAGTGAGCGCCCACAAGGC
ETS1 binding intensity (ETS1 [1]): 934
RUNX1 binding intensity (RUNX1 [2]): 806
ETS1 binding intensity (ETS1 [3]): 1300
RUNX1 binding intensity (RUNX1 [4]): 1970

TTGCACACGTGGGCGGGAAGTGGTTAAGCGGCCTCA
ETS1 binding intensity (ETS1 [1]): 1020
RUNX1 binding intensity (RUNX1 [2]): 725
ETS1 binding intensity (ETS1 [3]): 4280
RUNX1 binding intensity (RUNX1 [4]): 1210

CCTAGAACCGGAAGAGAAAGGGGCTGCGGTGCAGCA
ETS1 binding intensity (ETS1 [1]): 1680
RUNX1 binding intensity (RUNX1 [2]): 845
ETS1 binding intensity (ETS1 [3]): 6270
RUNX1 binding intensity (RUNX1 [4]): 1420

GTCTTACTTCCTGTCCCCGCCCACCGCGACTGTCTT
ETS1 binding intensity (ETS1 [1]): 2560
RUNX1 binding intensity (RUNX1 [2]): 1740
ETS1 binding intensity (ETS1 [3]): 3520
RUNX1 binding intensity (RUNX1 [4]): 3600

ATGGAAAGGAAGTCGGTGGGAAACCGCCTCAGCGGT
ETS1 binding intensity (ETS1 [1]): 797
RUNX1 binding intensity (RUNX1 [2]): 740
ETS1 binding intensity (ETS1 [3]): 1020
RUNX1 binding intensity (RUNX1 [4]): 1200

GCAGCTCTGGCAGGATGCGGTTAAATATGTATCCAC
ETS1 binding intensity (ETS1 [1]): 2010
RUNX1 binding intensity (RUNX1 [2]): 1920
ETS1 binding intensity (ETS1 [3]): 12700
RUNX1 binding intensity (RUNX1 [4]): 7800

GAAGCGGAAGTCGCTGAGGGGTGGTGAAGCGGTTGG
ETS1 binding intensity (ETS1 [1]): 1930
RUNX1 binding intensity (RUNX1 [2]): 710
ETS1 binding intensity (ETS1 [3]): 2420
RUNX1 binding intensity (RUNX1 [4]): 1010

GCACTACATTTCCCAGCTTTCCTCGCGGTAAAGAGA
ETS1 binding intensity (ETS1 [1]): 456
RUNX1 binding intensity (RUNX1 [2]): 1270
ETS1 binding intensity (ETS1 [3]): 429
RUNX1 binding intensity (RUNX1 [4]): 1270
